Compounds without any hit were thinned out: in the full panel of roughly 83,000, 20% have a hit.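 Growth was measured after 48 h exposure to one concentration of compound in 96-well plates. Values under 10 count as active.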 Values without a mark were called inactive. Calls of active or inactive are those of the source.
Key:
Experiment in all cases: NCI-60 one-dose screen, 48 h (100 = growth as untreated, 0 = no growth, -100 = all killed)
Details in all cases: 10 µM unless noted
NCI-H23 lung = tested on: NCI-H23 lung
NCI-H226 lung = tested on: NCI-H226 lung
NCI-H322M lung = tested on: NCI-H322M lung
HOP-62 NSCLC = tested on: HOP-62 NSCLC
NCI-H460 lung = tested on: NCI-H460 lung
HOP-92 NSCLC = tested on: HOP-92 NSCLC
NCI-H522 lung = tested on: NCI-H522 lung
A549/ATCC NSCLC = tested on: A549/ATCC NSCLC
786-0 renal = tested on: 786-0 renal
COLO 205 colon = tested on: COLO 205 colon
DU-145 prostate = tested on: DU-145 prostate
K-562 leukemia = tested on: K-562 leukemia
MALME-3M melanoma = tested on: MALME-3M melanoma
MDA-MB-231 breast = tested on: MDA-MB-231 breast
RXF 393 renal = tested on: RXF 393 renal
SF-268 CNS = tested on: SF-268 CNS
SF-295 CNS = tested on: SF-295 CNS
SF-539 CNS = tested on: SF-539 CNS
UACC-257 melanoma = tested on: UACC-257 melanoma
M14 melanoma = tested on: M14 melanoma

SMILES | growth (NCI-H23 lung) | growth (NCI-H226 lung) | growth (NCI-H322M lung) | growth (HOP-62 NSCLC) | growth (NCI-H460 lung) | growth (HOP-92 NSCLC) | growth (NCI-H522 lung) | growth (A549/ATCC NSCLC) | growth (786-0 renal) | growth (COLO 205 colon) | growth (DU-145 prostate) | growth (K-562 leukemia) | growth (MALME-3M melanoma) | growth (MDA-MB-231 breast) | growth (RXF 393 renal) | growth (SF-268 CNS) | growth (SF-295 CNS) | growth (SF-539 CNS) | growth (UACC-257 melanoma) | growth (M14 melanoma)
O=C(Nc1ccccc1O)c1ccc(CNC(=O)c2sccc2Nc2ccnc(C(F)(F)F)c2)cc1 | 51.7% | 54.8% | 51% | 65.6% | 42% | 20.9% | 7.48% (active) | 66.5% | 60.4% | 73.3% | 46.7% | 25.1% | -2.09% (active) | 53% | 47.9% | 49.2% | 43.6% | 48.9% | 46.5% | 58.3%
c1ccc2cc(C[n+]3ccn(CCCCCCCCCCn4cc[n+](Cc5ccc6ccccc6c5)c4)c3)ccc2c1 | 5.67% (active) | 39.5% | 34.5% | -4.86% (active) | 11% | -23.6% (active) | -72.3% (active) | 18.5% | 35.6% | -81.1% (active) | 28.4% | 8.6% (active) | -20.4% (active) | 16.5% | 9.07% (active) | 13.7% | 16.5% | 10.4% | -13.8% (active) | 31.8%
N=C(N)c1ccc(-c2ccc(-c3ccccc3)o2)cc1 | 3.73% (active) | -26.4% (active) | -37.8% (active) | -50.7% (active) | -73.1% (active) | -59.5% (active) | -82.6% (active) | -30.1% (active) | -86% (active) | -87.7% (active) | -11.2% (active) | -33.2% (active) | -81.5% (active) | -58.2% (active) | -76.3% (active) | -31.1% (active) | -70.4% (active) | -83.7% (active) | -72.4% (active) | -91.3% (active)
Cn1cc(-c2ccc3nc(-c4ccc(CC(=O)ONc5cc(C(C)(C)C)on5)cc4)cnc3c2)cn1 | 43.7% | 43.2% | 22.8% | 37.1% | 25.2% | 30.3% | 39.4% | 31.1% | 23.1% | 51.3% | 35.1% | 10.3% | 22.4% | 39.1% | 28.8% | 33.5% | 38.1% | 17% | 39.8% | 18.7%
CCc1ccc(CCCC(=O)O)cc1 | 96.5% | 95.1% | 101% | 87% | 108% | 91.1% | 89.9% | 97.7% | 95.4% | 112% | 102% | 98.9% | 107% | 100% | 112% | 102% | 98.5% | 103% | 106% | 94.2%
Cc1ccc(-c2nc(N3CCCNCC3)c3oc(-c4ccc(C)cc4)nc3n2)cc1 | 91.1% | 101% | 16.5% | 71.8% | -37.5% (active) | 60.9% | 65% | -62.3% (active) | -96.2% (active) | -71.6% (active) | 42% | -76% (active) | 106% | -78.8% (active) | 80.6% | 90.2% | 108% | 73.8% | 101% | -94.7% (active)
Cn1cc(-c2nonc2-c2cn(C)c3ccccc23)c2ccccc21 | 43.1% | 81% | 47% | 21.2% | 8.94% (active) | 48.8% | -20.5% (active) | 21.8% | 28.1% | -34% (active) | 16.3% | 9.77% (active) | 53.4% | 23.2% | 1.39% (active) | 48.1% | 17.5% | -21.6% (active) | 65.7% | 6.28% (active)
CC(=O)/C(=C\c1c(-c2ccccc2)[nH]c2ccccc12)S(C)(=O)=O | 33.7% | 69.1% | 58.2% | 50.5% | 4.15% (active) | 42% | 29.6% | 42.8% | 22.8% | 21.2% | 13.2% | -25.7% (active) | 32.9% | 32.3% | -5.08% (active) | 41.6% | 3.77% (active) | -34.8% (active) | 59.8% | 3.01% (active)
Nc1c(C(=O)Nc2ccccc2C(F)(F)F)sc2nc3c(cc12)CCC3 | 95.7% | 82.6% | 87.5% | 88.6% | 105% | 96.6% | 85.7% | 90.4% | 93% | 115% | 108% | 94.4% | 99.8% | 92% | 84.6% | 106% | 95.1% | 100% | 101% | 113%
CCSc1nc2scc(C)c2c(=O)[nH]1 | 95.1% | 99.2% | 104% | 106% | 102% | 101% | 94.6% | 99.2% | 94% | 111% | 105% | 99.9% | 106% | 104% | 112% | 100% | 99.2% | 99.2% | 105% | 107%
Cc1c[n+](Cc2ccc3ccccc3c2)cn1Cc1ccc2ccccc2c1 | 27.7% | 31.8% | 65.7% | 33.2% | 21.9% | -20.9% (active) | -17.9% (active) | 60.5% | 41% | -78.7% (active) | 37.1% | 8.82% (active) | 0.847% (active) | -8.23% (active) | 2.91% (active) | 24.3% | 45.5% | 33.1% | -26.1% (active) | -15.5% (active)
NC(=O)c1ccc(-c2c3ccccc3cc3c2ccc2ccccc23)cc1 | 70.7% | 65.6% | 80.1% | 65.7% | 29.9% | 76.4% | -20.6% (active) | 63.1% | 52.4% | 52.5% | 53.3% | 14% | 54.7% | 42.2% | 23% | 56% | 46.1% | 34.5% | 52.4% | 14.9%
COC1=CC(c2ccc[nH]2)=N/C1=C\c1[nH]c(C)c(CC(=O)NCc2ccccc2)c1C | 23.9% | 28.8% | 42.7% | 20.6% | 10.9% | -7.96% (active) | 17% | 18.1% | -42.7% (active) | 1.08% (active) | 34.7% | 0.172% (active) | -42.2% (active) | 0.672% (active) | 30.5% | 11.3% | -55.5% (active) | 2.49% (active) | -19.4% (active) | -49% (active)
CCN1C(=S)N(c2ccccc2)C2NC(=S)N(/N=C/C=C/c3ccccc3OC)C21 (stereo not given) | 32.7% | 58% | 45.6% | 36.9% | 3.12% (active) | 53.5% | -15.5% (active) | 11.4% | 29.4% | -2.82% (active) | 7.01% (active) | 8.73% (active) | 54.1% | 10.5% | 26.3% | 54.5% | 13.7% | -18.3% (active) | 43.2% | 3.35% (active)
CCOc1ccc(NC(=O)CSc2oc(-c3ccccc3)nc2S(=O)(=O)c2ccc(C)cc2)cc1 | 67.4% | -18.8% (active) | 61.1% | 53.9% | 35.9% | 46.4% | 83.8% | 41.1% | 66.1% | 81.8% | 67.3% | 53% | 81% | 32.2% | 62.1% | 54.1% | 48.1% | 17.8% | 72% | 71%
